Experimental data from PubChem BioAssay (NCI).
This is part of a sample that, as a whole, favours compounds with a hit. Of some 83,000 tested, about 20% had one in any assay.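 Step 1: grow cells in 96-well plates. Step 2: add test compound at a single concentration. Step 3: incubate 48 h. Step 4: record percent growth.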 Unmarked numbers belong to inactive results. Activity calls are given as the source filed them. Rule for the calls: active = growth percent below 10; inactive = the rest.

Legend:
Experiment in all cases: NCI-60 one-dose screen, 48 h (100 = growth as untreated, 0 = no growth, -100 = all killed)
Settings in all cases: 10 µM unless noted
HCT-15 colon = tested on: HCT-15 colon
HT29 colon = tested on: HT29 colon
SNB-75 CNS = tested on: SNB-75 CNS
SNB-19 CNS = tested on: SNB-19 CNS
U251 CNS = tested on: U251 CNS
PC-3 prostate = tested on: PC-3 prostate
SK-MEL-5 melanoma = tested on: SK-MEL-5 melanoma
UACC-62 melanoma = tested on: UACC-62 melanoma
LOX IMVI melanoma = tested on: LOX IMVI melanoma
SK-MEL-28 melanoma = tested on: SK-MEL-28 melanoma
SK-MEL-2 melanoma = tested on: SK-MEL-2 melanoma
EKVX NSCLC = tested on: EKVX NSCLC
SN12C renal = tested on: SN12C renal
UO-31 renal = tested on: UO-31 renal
TK-10 renal = tested on: TK-10 renal
ACHN renal = tested on: ACHN renal
CAKI-1 renal = tested on: CAKI-1 renal
A498 renal = tested on: A498 renal
CCRF-CEM leukemia = tested on: CCRF-CEM leukemia
MOLT-4 leukemia = tested on: MOLT-4 leukemia

Structure (SMILES)	growth (HCT-15 colon)	growth (HT29 colon)	growth (SNB-75 CNS)	growth (SNB-19 CNS)	growth (U251 CNS)	growth (PC-3 prostate)	growth (SK-MEL-5 melanoma)	growth (UACC-62 melanoma)	growth (LOX IMVI melanoma)	growth (SK-MEL-28 melanoma)	growth (SK-MEL-2 melanoma)	growth (EKVX NSCLC)	growth (SN12C renal)	growth (UO-31 renal)	growth (TK-10 renal)	growth (ACHN renal)	growth (CAKI-1 renal)	growth (A498 renal)	growth (CCRF-CEM leukemia)	growth (MOLT-4 leukemia)
CCN1C2CCC1/C(=C\c1ccccc1)C(=O)/C2=C/c1ccccc1	38.5%	42.3%	50.6%	65.5%	24.5%	47.7%	56.6%	40.1%	25.2%	77.1%	54.9%	71.4%	55.4%	61.1%	84.6%	57.7%	81.8%	66.1%	28.1%	31%
COc1ccc(Nc2ncc(I)c(NCCCNC(=O)C3CCC3)n2)cc1	-18.8% (active)	12.5%	39.4%	24.5%	2.43% (active)	23.8%	23.3%	22.9%	-11.3% (active)	43.4%	35.5%	21.9%	19.8%	-94.1% (active)	-14.5% (active)	-21% (active)	0.394% (active)	-51.4% (active)	2.24% (active)	10.5%
CS(=O)(=O)Nc1cc(-c2ccc3ncnc(Nc4ccc5c(cnn5Cc5ccccc5F)c4)c3c2)cnc1Cl	79.4%	51%	-15.7% (active)	49.1%	46.3%	37.5%	26.3%	19.4%	25.9%	17.5%	15.3%	52.2%	23.3%	43.2%	30.6%	59%	27.3%	-14.1% (active)	31.1%	16.4%
Cn1cc(-c2nc3c(F)cc4[nH]ncc4c3c3c2CCCC3)c(C(F)(F)F)n1	23.7%	37.1%	22.5%	75.3%	59.8%	0.262% (active)	40.2%	29.5%	28.7%	51%	49.2%	38.3%	49.4%	18.1%	24.7%	28.4%	18.6%	-15.1% (active)	-8.03% (active)	-18.9% (active)
Cc1ccc(NC(=O)c2sc3nc(C)c(C(O)c4ccccc4)cc3c2N)cc1 (stereo not given)	9.64% (active)	9.15% (active)	22.5%	24.5%	13.9%	19.6%	12.7%	28.8%	23.5%	57.6%	42.5%	48%	18.9%	41.6%	53%	32.8%	33.8%	-8.03% (active)	7.67% (active)	18.1%
O=Nc1ccc(NC(=O)Nc2ccc([N+](=O)[O-])cc2)cc1	83.2%	100%	96.4%	107%	92.5%	72.2%	86.7%	76.9%	88.8%	108%	116%	96%	94.9%	85.8%	99.7%	94.7%	97.1%	84%	68.4%	88.6%
COc1ccc(N/N=C/c2cn(-c3ccc(C(=O)O)cc3)nc2-c2cc3ccccc3oc2=O)cc1	30%	63.1%	82.1%	75.9%	107%	63.5%	39.5%	22.6%	25.7%	69.5%	60.3%	46.6%	89.2%	22.8%	97.1%	28.6%	60.8%	125%	32.9%	34.6%
Nc1cc(Br)cc2c1[nH]c(=O)c1ccccc12	110%	114%	81.7%	102%	90.7%	89.6%	96.5%	100%	95.5%	101%	112%	82%	88.6%	81.4%	104%	102%	82.5%	92.5%	93.2%	80.5%
